# Source: PubChem
# KAT2A inh: blocks human GCN5L2 histone acetyltransferase; GCN5L2 HAT assay, ThioGlo1 CoA-SH fluorescence; Potency, µM (titrated, usually from 58.9 µM), for the others: top-dose activity change, negative = inhibition, actives largely listed as inhibitors; 0.21% of 390,000 active; AID 504327; also: potency is read from the fitted curve at half-maximal effect; % is scaled to controls: 0 for no effect and ±100 for the full control effect
#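 Enzyme at 20nM final was mixed with library compounds for 15 min at room temperature. Peptide H3(1-25) at 75uM, acetyl-CoA at 70uM and ThioGlo1 at 50uM were then added. Plates were read immediately and after 20 min (Ex340nm/Em540nm).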
# PLK1 PBD inh: PLK1 (human) polo-box domain binding inhibition. P53350. Plk1 PBD binding of FITC phosphopeptide, fluorescence polarization. Potency, µM, for the others: max response, negative = inhibition, usual class: inhibitors. 2.8% of 360,000 active; also: potency is read from the fitted curve at half-maximal effect; series mostly up to about 57 µM; % is scaled to controls: 0 for no effect and ±100 for the full control effect; nearly all actives have a fitted effect of over 65% in size
# BAZ2B inh: BAZ2B (human) inhibition; Q9UIF8; AID 504333; Potency, µM (highest dose often 114 µM), for inactives: at the top dose activity change, negative = inhibition, usual class: inhibitors; 4.4% of 360,000 active; AlphaScreen BAZ2B-H3K14Ac peptide displacement; also: potency is read from the fitted curve at half-maximal effect; % is scaled to controls: 0 for no effect and ±100 for the full control effect; nearly all actives have a fitted effect of over 60% in size
# Target sequence (Q9UIF8 whole entry, looked up): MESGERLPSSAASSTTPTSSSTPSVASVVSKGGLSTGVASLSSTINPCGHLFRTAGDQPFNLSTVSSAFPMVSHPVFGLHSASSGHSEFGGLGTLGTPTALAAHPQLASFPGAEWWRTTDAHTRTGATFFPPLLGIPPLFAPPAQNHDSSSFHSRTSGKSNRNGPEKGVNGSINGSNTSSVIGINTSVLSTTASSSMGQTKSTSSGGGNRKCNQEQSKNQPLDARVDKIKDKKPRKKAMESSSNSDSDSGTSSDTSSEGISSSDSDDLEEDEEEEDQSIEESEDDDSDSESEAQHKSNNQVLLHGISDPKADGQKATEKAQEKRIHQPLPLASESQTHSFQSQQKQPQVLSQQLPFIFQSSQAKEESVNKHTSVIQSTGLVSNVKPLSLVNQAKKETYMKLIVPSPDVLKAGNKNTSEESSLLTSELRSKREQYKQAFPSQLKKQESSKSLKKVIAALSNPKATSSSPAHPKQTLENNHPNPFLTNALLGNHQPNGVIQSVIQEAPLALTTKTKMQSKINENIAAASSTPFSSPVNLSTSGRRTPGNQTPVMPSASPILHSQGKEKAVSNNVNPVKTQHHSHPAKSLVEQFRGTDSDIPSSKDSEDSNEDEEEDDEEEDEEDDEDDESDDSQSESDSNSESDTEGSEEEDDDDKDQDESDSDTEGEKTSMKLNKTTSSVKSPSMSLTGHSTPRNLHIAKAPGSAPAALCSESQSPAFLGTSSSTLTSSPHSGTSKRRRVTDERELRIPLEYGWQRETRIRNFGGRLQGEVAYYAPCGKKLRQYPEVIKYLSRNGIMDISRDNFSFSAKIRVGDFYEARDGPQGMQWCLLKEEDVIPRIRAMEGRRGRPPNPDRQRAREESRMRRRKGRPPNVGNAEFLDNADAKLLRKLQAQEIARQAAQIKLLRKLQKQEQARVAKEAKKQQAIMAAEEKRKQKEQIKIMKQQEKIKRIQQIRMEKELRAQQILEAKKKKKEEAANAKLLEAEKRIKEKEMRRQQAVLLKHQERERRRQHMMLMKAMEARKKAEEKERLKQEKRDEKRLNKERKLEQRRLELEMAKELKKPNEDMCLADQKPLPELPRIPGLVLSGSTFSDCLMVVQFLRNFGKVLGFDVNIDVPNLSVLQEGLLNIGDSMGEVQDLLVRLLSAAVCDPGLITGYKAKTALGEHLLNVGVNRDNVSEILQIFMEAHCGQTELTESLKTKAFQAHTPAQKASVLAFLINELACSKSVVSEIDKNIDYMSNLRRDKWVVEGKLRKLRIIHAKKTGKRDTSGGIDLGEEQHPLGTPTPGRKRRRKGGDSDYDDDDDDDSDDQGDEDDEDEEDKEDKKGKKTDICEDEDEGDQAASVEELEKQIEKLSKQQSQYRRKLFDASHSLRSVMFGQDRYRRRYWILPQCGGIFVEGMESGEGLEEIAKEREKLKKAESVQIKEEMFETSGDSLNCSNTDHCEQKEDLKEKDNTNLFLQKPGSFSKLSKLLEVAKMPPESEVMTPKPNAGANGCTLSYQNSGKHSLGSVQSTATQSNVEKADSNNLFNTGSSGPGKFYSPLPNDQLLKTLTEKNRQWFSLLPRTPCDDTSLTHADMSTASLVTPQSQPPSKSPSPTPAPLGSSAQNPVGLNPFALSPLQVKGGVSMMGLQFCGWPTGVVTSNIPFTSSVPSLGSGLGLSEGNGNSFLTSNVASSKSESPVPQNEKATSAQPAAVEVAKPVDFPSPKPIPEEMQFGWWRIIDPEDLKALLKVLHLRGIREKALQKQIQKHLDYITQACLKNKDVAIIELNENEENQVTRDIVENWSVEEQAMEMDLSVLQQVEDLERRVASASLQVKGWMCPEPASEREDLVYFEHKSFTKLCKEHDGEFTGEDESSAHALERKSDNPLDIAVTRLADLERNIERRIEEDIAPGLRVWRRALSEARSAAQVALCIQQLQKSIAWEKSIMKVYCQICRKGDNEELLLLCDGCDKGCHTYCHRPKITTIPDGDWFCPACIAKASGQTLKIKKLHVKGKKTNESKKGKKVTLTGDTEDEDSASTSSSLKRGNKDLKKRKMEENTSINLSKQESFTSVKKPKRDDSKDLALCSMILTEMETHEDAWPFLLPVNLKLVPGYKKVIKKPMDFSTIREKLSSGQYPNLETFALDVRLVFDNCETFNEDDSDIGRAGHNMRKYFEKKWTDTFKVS
#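 BAZ2B (50 nM) with biotin-H3(5-23)K14Ac peptide (50 nM) in PBS pH 7.4, 0.01% Tween-20, preformed 30 min, then compound 30 min at room temperature; top concentration 110uM. AlphaScreen streptavidin donor/nickel chelate acceptor beads (10 ug/mL final), 20 min dark, signal read.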
# JMJD2A Tudor inh: JMJD2A Tudor domain (human) inhibition; O75164; AlphaScreen JMJD2A-Tudor / H3K4me3 peptide binding; Potency, µM (highest dose often 114 µM), without a hit: top-dose activity change, negative = inhibition, most hits filed as inhibitors; 4.4% of 390,000 active; also: potency is read from the fitted curve at half-maximal effect; % is scaled to controls: 0 for no effect and ±100 for the full control effect; nearly all actives have a fitted effect of over 50% in size
# PI5P4Ka inh: inhibitors of human PI5P4K alpha; PI5P4Kalpha enzyme, ADP-Glo luminescence, 60 min; active compounds read low; max response, %; AID 652105; P48426; 1.2% of 330,000 active; active = max response of -50% or lower; inconclusive = between -30% and -50%; inactive = -30% or higher; also: value at the top dose of about 77 µM; % is scaled to controls: 0 for no effect and ±100 for the full control effect
#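 Luminescence from ADP-Glo served as readout of PI5P4Kalpha activity in a qHTS format. Reaction: enzyme, substrate, compound, ATP at 5 microM final, 60 min at RT.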
# HP1b binding inh: HP1-beta chromodomain-methylated histone interaction inhibition; P83916; AlphaScreen HP1-beta / biotin-H3K9me3 peptide binding; Potency, µM (series often up to 114 µM), inactives show at the highest dose activity change, negative = inhibition, hits mostly inhibitors; 0.56% of 390,000 active; also: potency is read from the fitted curve at half-maximal effect; nearly all actives have a fitted effect of over 70% in size
#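 AlphaScreen: HP1-beta (50 nM) preformed 30 min with biotin-H3(1-18)K9me3 peptide (50 nM) in PBS pH 7.4, 0.01% Tween-20. Compound added for 30 min at RT, then streptavidin donor/nickel chelate acceptor beads (10 ug/mL) for 30 min.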
# Starred values were filed as active, the others as inactive; ? = inconclusive; nt = no result given; ! = not active in a repeat; [ ] = dose if it differs, or a comment. In the library only some 7% were active in any assay of this set; here they are far more common. Unless noted, calls follow the shape of the dose curve; as a rule, active = well fitted curve in the direction sought with a large enough effect; inconclusive = small, poorly fitted or top-dose-only effect, or another doubt; inactive = no such curve, though single readings can be large; an effect the other way counts as inactive or inconclusive.
SMILES,KAT2A inh,PLK1 PBD inh,BAZ2B inh,JMJD2A Tudor inh,PI5P4Ka inh,HP1b binding inh
COc1ccc([N+](=O)[O-])cc1NC(=O)C(C)OC(=O)c1cccnc1 (stereo not drawn),-3%,-2%,-13%,-3%,-6,38%
CC(C)NCC(O)COCc1ccc(Cl)cc1 (stereo not drawn),-5%,-4%,nt,5%,nt,28%
CCc1ccc(NC(=O)CN2C(=O)C(c3ccc(C)cc3)=NC23CCCCC3)cc1,-9%,nt,-3%,-17%,nt,18%
O=C(C(c1ccccc1)c1ccccc1)N1CCN(Cc2ccccn2)CC1,1%,-4%,56µM*,4µM*,-7,?
COc1cccc2cc(-c3n[nH]c(=S)n3C)oc12,-11%,-6%,-28%,7.9µM*,?,-12%
C#CCOCCOCCOCCNc1nc(N2CCN(C(=O)CCCCCCCCCCNC(=O)[C@H](CCCCN)n3cc(CCO)nn3)CC2)nc(N2CCN(C(=O)CCCCCCCCCCNC(=O)[C@H](CCCCN)n3cc(CCCC(=O)O)nn3)CC2)n1,-11%,-10%,-27%,-35%,?,15%
CCc1ccc2nc(SCC(=O)N3CC(=O)Nc4ccccc43)c(C#N)cc2c1,-8%,21µM*,-6%,50µM*,-14,?
O=C(NC(=S)NC1CCS(=O)(=O)C1)c1ccccc1 (stereo not drawn),-9%,0%,-13%,-10%,-3,41%
Cc1cc(O)c(/C=N/Nc2ccccc2)c(=O)o1,-20%,-5%,?,8.9µM*,-9,3%
CC(=O)NC(c1ccco1)c1ccc2cccnc2c1O (stereo not drawn),-2%,-11%,20µM*,56µM*,-13,24%
COc1ccc(C(=S)Nc2ccc(C)cc2)cc1,0%,21µM*,-4%,-25%,-17,?
COc1ccc(N2CCN(C(=O)c3cccc(S(=O)(=O)N4CCCc5ccccc54)c3)CC2)cc1,-1%,-1%,?,?,2,3%
COc1ccc(CN2CCCN(S(=O)(=O)c3ccc(Br)cc3)CC2)cc1,-11%,27µM*,?,?,-1,-5%
CC/C=C\C/C=C\C/C=C\CCCCCCCC(=O)O,10µM*!,?,-5%,-27%,?,11%
COc1ccc(Cc2nnc(C(=O)NCCCN3CCN(c4ccccc4F)CC3)o2)cc1OC,-13%,nt,-31%,?,nt,-27%
CC1CCN(c2nc3ccccc3nc2C(C#N)C(=O)NC2CCCCC2)CC1 (stereo not drawn),1%,nt,6%,nt,nt,nt
CCCCCC(=O)Cc1cc(O)cc2c1C(=O)Oc1cc(O)c(C(=O)O)c(CCCCC)c1O2,-24%,24µM*,?,79µM*,-76*,-9%
COc1ccc(NC2=CC(=O)CC(C)(C)C2)cc1,-24%,-8%,3%,0%,-4,69%
C=C(C)CNC(=S)Nc1sc2c(c1C(=O)OCC)CC(C)(C)OC2,-1%,19µM*,9%,?,-11,-36%
CCN(CC(=O)NCc1ccc(Cl)cc1)Cc1cc(=O)n2ccsc2n1,-5%,?,-20%,-7%,-16,25%
CC(C)C(Cl)=NOC(=O)Nc1ccc(F)cc1,nt,13µM*,nt,-12%,7,-6%
O=C(C[n+]1cc(Br)cc(Br)c1)c1cccc([N+](=O)[O-])c1,0%,-21%,50µM*,-27%,-23,20%
CCOC(=O)C1=C(COC(=O)CNS(=O)(=O)c2c(F)cc(F)cc2Br)NC(=O)NC1C (stereo not drawn),nt,3%,nt,4%,0,30%
O=C(OCC(=O)c1cccc2ccccc12)c1ccc(CO)cc1,-7%,2%,-11%,-14%,9,25%
CN(C)c1ccc(C=NNc2ccccn2)c(Cl)c1,nt,-6%,nt,-26%,1,17%
SMILES,KAT2A inh,PLK1 PBD inh,BAZ2B inh,JMJD2A Tudor inh,PI5P4Ka inh,HP1b binding inh
CCc1ccccc1NC(=O)N(C)CCc1c(C)nn(C)c1C,-8%,nt,30%,-4%,nt,69%
O=[N+]([O-])c1ccc(N=NNc2ccccc2)cc1,-14%,30µM*,28µM*,25µM*,-4,?
O=C(CSc1ccc(-c2ccccn2)nn1)N1CCCc2ccccc21,6%,-2%,8.9µM*,7.9µM*,-1,14%
COc1ccc(Nc2nc(N)nc(CSC(=S)N3CCCCC3)n2)cc1,-3%,-1%,71µM*,?,5,-16%
COc1cc(/C=C2\C(=N)N3N=C(C(C)C)SC3=NC2=O)ccc1OCCOc1ccc(NC(C)=O)cc1,-3%,?,-15%,-13%,-5,61%
CN(C)C(=O)C(Sc1ccc(S(=O)(=O)N2CCCC2)cn1)c1ccccc1 (stereo not drawn),1%,0%,-2%,?,-6,1%
CCNC(=O)/N=C1/NC(=O)C(C(C)C)O1 (stereo not drawn),-2%,-1%,-29%,7.9µM*,nt,0%
Cc1ccc(NC(=O)CC(N)=S)cc1,-11%,3%,-1%,8.9µM*,-11,14%
O=C(O)c1ccc(NC(=O)c2ccccc2NC(=O)c2cccc(Br)c2)cc1,-21%,21µM*,-34%,?,-11,1%
Cc1cccc(C(=O)NC(=S)Nc2ccc(S(=O)(=O)N3CCN(C)CC3)cc2)c1,0%,21µM*,?,?,-10,?
CC(/C=C1\SC(=S)N(C(C(=O)O)c2ccccc2)C1=O)=C\c1ccccc1 (stereo not drawn),?,27µM*,?,?,17,13%
CCOc1ccc(NC(=O)CN(Cc2ccccc2)S(=O)(=O)c2ccc3nc(C)sc3c2)cc1,-2%,nt,7%,-18%,nt,11%
CSc1nsc(NC(=O)CCNC(=O)c2ccc([N+](=O)[O-])cc2)n1,-1%,24µM*,-11%,?,-16,-12%
COc1ccc(Nc2nc(N)nc(CN(C)C3CCCCC3)n2)cc1,-7%,-3%,32µM*,45µM*,-1,13%
O=[N+]([O-])c1ccc(N2N=C(c3ccco3)CC2c2ccccc2)cc1 (stereo not drawn),2µM*,-14%,?,-28%,-22,-15%
CC(=O)Nc1cccc(-c2cc(NC(C)=O)c3ncc(-c4ccc(C(C)=O)cc4)n3c2)c1,nt,1%,nt,nt,3,nt
Cc1ccc(NC(=O)/C=C/c2ccc(C)o2)c(C)c1,-6%,nt,79µM*,?,nt,?
Cc1ccc(Cl)cc1N1CCN(C(=O)c2c(C)oc3ncnc(N4CCCCC4)c23)CC1,5%,nt,-30%[57.1 µM],?,nt,-9%
Cc1ccc(C)c(N2CCN(c3ccc(N4C(=O)COCC4=O)cc3[N+](=O)[O-])CC2)c1,4%,-3%,-25%,-23%,-1,16%
COc1ccc(/C=N\NC(=O)c2cc(O)c(O)c(O)c2)cc1COc1ccc(C(=O)OCC(C)C)cc1,-28%,0%,56µM*,?,-72*,-7%
Clc1cccc(C2=NC(c3cccs3)=Nc3ccc(Br)cc3N2)c1,-12%,nt,-39%,?,nt,?
CC(C)Cc1cc(C(=O)N(C)C2CCCN(Cc3ccccc3F)C2)n(C)n1 (stereo not drawn),-4%,-20%,-9%[57.1 µM],-18%,2,54%
